Experiment [1] can be described thus: qHTS to identify inhibitors of the type 1 interferon - major histocompatibility complex class I in skeletal muscle: primary screen against the NCATS Pharmaceutical Collection (AID 1347407). Further: potency means the concentration at half of the fitted maximal effect. The essentials: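 Luminescence from HiBiT-tagged endogenous HLA-B*08:01 served as the read-out of IFN-beta-induced MHC class I in CRISPR-engineered C25cl48 myoblasts. Cells received 4 ng/ml IFN-beta plus compound (high final 46 uM, […]) for 24 h.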
On the technique in general: In qHTS, concentration-response curves come from the screen itself.

A short description of experiment [2]: qHTS to identify inhibitors of the type 1 interferon - major histocompatibility complex class I in skeletal muscle: primary screen against the NCATS Mechanism Interrogation Plate v5.0 (MIPE) Libary (AID 1347411). Further: nearly all actives have a fitted effect of over 65% in size. An outline of the steps:
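Luminescence from CRISPR HiBit-tagged endogenous HLA-B in human myoblasts reported MHC class I level after 24 h of IFN-beta (4 ng/ml) plus compound. Compounds ran as 11-point 1:3 series, top 46 uM final.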

Experiment [3] deals with Protein phosphatase 1D (Homo sapiens) (UniProt O15297). The experiment is described as follows: RapidFire Mass Spectrometry qHTS Assay for Modulators of WT P53-Induced Phosphatase 1 (WIP1) (AID 1347424). Further: series mostly up to about 63 µM. The essentials:
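RapidFire MS readout of dephosphorylated VEPPL-S-QETFS product, with 1 uM isotope-labelled peptide standard. Reaction: 10 nM WIP1, 2 uM phosphopeptide substrate, 5 min, room temperature, after 1 h compound preincubation; stopped with 0.5% formic acid.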

For experiment [4] the target is unchanged. As to the kind of experiment: Rhodamine-PBP qHTS Assay for Modulators of WT P53-Induced Phosphatase 1 (WIP1) (AID 1347425). The essentials:
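The read-out is the change in Rhodamine-PBP fluorescence (f1 - f0, ex 525/em 598 nm) as Pi is released, read each minute for 11 min. Final reaction: 5 nM WIP1, 10 uM phosphopeptide VEPPL-pS-QETFS, 10 uM Rh-PBP, 50 mM Tris-HCl pH 7.5, 30 mM MgCl2. Compound was preincubated with enzyme for 1 hour at room temperature.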

Experiment [5] in a line: Primary qHTS for inhibitors of La Crosse Virus (LACV) - induced cell death in SH-SY5Y cells (AID 1508616).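 Further: top concentration of the series differs between compounds; higher means more rescue of cells from virus-induced death.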 An outline of the steps:
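Rescue of virus-induced death was read as ATPLite luminescence after 6 days at 37C, scaled between DMSO wells with LACV and without virus. Cells were SH-SY5Y, 6000/well, infected at 0.01 MOI after compound addition.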

The target in experiment [6] is Calcium and integrin-binding protein 1 (Homo sapiens) (UniProt Q99828). As to the kind of experiment: Primary qHTS for Identification of Calcium Integrin Binding Protein 1 (CIB1) Competitor (AID 1508620). Further: top concentration of the series differs between compounds. The essentials: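 Fluorescence polarization competition: GST-tagged CIB1 (1 uM final) preincubated with compound 15 min at room temperature, then FITC-labelled alphaIIb peptide (100 nM final) added. After 15 min at room temperature, polarization read at Ex 480/Em 540.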

The target is the same in experiment [7]. The experiment is described as follows: Confirmatory qHTS for Identification of Calcium Integrin Binding Protein 1 (CIB1) Competitor (AID 1508617). Further: nearly all actives have a fitted effect of over 65% in size. An outline of the steps: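 Compounds at up to 114 uM final met 1 uM GST-tagged CIB1 for 15 min at room temperature (HEPES pH 7.4, 5 mM CaCl2). FITC-labelled alphaIIb peptide, 100 nM, added; polarization read after 15 min more.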

Records with an inconclusive call do not appear. Active and inactive are the calls of the source. The call rests on the fitted dose curve; in most records, active means well fitted curve in the direction sought with a large enough effect; inconclusive means small, poorly fitted or top-dose-only effect, or another doubt; inactive means no such curve, though single readings can be large; an effect the other way counts as inactive or inconclusive.

Calcium and integrin-binding protein 1 (Homo sapiens), sequence (Q99828 whole entry, looked up): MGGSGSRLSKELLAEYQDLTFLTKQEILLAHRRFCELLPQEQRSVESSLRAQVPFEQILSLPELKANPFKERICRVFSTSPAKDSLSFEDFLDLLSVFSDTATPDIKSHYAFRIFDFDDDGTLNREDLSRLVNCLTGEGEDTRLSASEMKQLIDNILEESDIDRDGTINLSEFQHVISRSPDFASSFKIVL
Protein phosphatase 1D (Homo sapiens), sequence (O15297 whole entry, looked up): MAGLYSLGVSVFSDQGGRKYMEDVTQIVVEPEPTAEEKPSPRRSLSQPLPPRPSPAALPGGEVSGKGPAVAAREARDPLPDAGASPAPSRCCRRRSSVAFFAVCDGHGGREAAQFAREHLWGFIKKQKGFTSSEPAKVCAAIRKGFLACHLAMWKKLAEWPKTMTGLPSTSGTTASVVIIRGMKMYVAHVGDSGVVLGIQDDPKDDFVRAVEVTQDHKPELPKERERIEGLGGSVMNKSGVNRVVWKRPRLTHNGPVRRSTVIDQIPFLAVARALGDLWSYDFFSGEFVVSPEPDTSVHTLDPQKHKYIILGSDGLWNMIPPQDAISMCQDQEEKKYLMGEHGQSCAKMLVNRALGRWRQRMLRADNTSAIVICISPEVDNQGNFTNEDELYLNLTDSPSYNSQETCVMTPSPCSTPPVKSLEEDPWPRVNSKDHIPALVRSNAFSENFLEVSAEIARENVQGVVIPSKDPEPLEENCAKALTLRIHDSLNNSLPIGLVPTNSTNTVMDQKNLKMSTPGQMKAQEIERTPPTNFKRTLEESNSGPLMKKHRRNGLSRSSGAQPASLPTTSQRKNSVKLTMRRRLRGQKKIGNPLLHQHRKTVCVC

`O=[N+]([O-])c1cncn1CCN1CCOCC1`: the Potency result in experiment [1], in experiment [2], in experiment [3] and in experiment [6] was “inactive” in each case. Moreover, the compound was classed as inactive in experiment [4] and in experiment [5].
Regarding `O=C(c1cc(O)c(O)c(O)c1)c1ccc(O)c(O)c1O`, the Potency result in experiment [1] and in experiment [3] was “inactive” in each case. The outcome in experiment [4] and in experiment [5] was inactive.
Turning to `CO[C@@]1(NC(=O)CSC[C@@H](N)C(=O)O)C(=O)N2C(C(=O)O)=C(CSc3nnnn3C)CS[C@@H]21`, the Potency entry in experiment [1], in experiment [3] and in experiment [6] was “inactive” throughout. For the same compound, the result in experiment [4] and in experiment [5] was inactive.
Take `CC(C)Cc1ccc(C(C)C(=O)OCc2ccccn2)cc1` (configuration not stated): the Potency result in experiment [1], in experiment [3] and in experiment [6] was “inactive” throughout. The outcome in experiment [4] and in experiment [5] was inactive.
For the compound `Cc1cc(CCCOc2c(C)cc(-c3noc(C(F)(F)F)n3)cc2C)on1`, the Potency result in experiment [1], in experiment [3] and in experiment [6] was “inactive” each time. For the same compound, the outcome in experiment [4] and in experiment [5] was inactive.
As to `CC(C)(C)C(O)/C=C/c1ccc2c(c1)OCO2` (configuration not stated), the Potency result in experiment [1] and in experiment [3] was “inactive” in each case. Moreover, the compound was called inactive in experiment [4] and in experiment [5].
`O=C(O)CCCC[P+](c1ccccc1)(c1ccccc1)c1ccccc1`: the Potency entry in experiment [1] and in experiment [3] was “inactive” each time. Besides, the compound was called inactive in experiment [4] and in experiment [5].
As for `CN1CCCN=C1/C=C/c1cccs1`, the Potency result in experiment [1], in experiment [2], in experiment [3] and in experiment [6] was “inactive” in each case. Further, the call in experiment [4] and in experiment [5] was inactive.
Turning to `CC1(C)O[C@@H]2C[C@H]3[C@@H]4C[C@H](F)C5=CC(=O)C=C[C@]5(C)[C@@]4(F)[C@@H](O)C[C@]3(C)[C@]2(C(=O)CO)O1`, the Potency result in experiment [1], in experiment [2], in experiment [3] and in experiment [6] was “inactive” each time. The compound was called inactive in experiment [4] and in experiment [5].
With `CC(C)C(C)(C)C(C)(C)C(C)(C)S`, the Potency entry in experiment [1] and in experiment [3] was “inactive” in each case. Moreover, the result in experiment [4] and in experiment [5] was inactive.
With `CNC[C@H](O)[C@@H](O)[C@H](O)[C@H](O)CO`, the Potency result in experiment [1], in experiment [2], in experiment [3] and in experiment [6] was “inactive” each time. The call in experiment [4] and in experiment [5] was inactive.
For the compound `O=C(O)/C=C(\CC(=O)O)C(=O)O`, the Potency result in experiment [1], in experiment [3] and in experiment [6] was “inactive” each time. The compound was called inactive in experiment [4] and in experiment [5].
For the compound `NCC(=O)O`, the Potency entry in experiment [1] and in experiment [3] was “inactive” throughout. The result in experiment [4] and in experiment [5] was inactive.
With `COC(=O)c1cc(Cl)ccc1NS(=O)(=O)C(F)(F)F`, the Potency entry in experiment [1], in experiment [3] and in experiment [7] was “inactive” in each case. Also, the result in experiment [4] and in experiment [5] was inactive.
For `COCCc1ccc(OCC2CO2)cc1` (configuration not stated), the Potency entry in experiment [1], in experiment [3] and in experiment [6] was “inactive” each time. The call in experiment [4] and in experiment [5] was inactive.
`O=C(O)C(=O)Nc1cccc(-c2nn[nH]n2)c1`: the Potency result in experiment [1], in experiment [2], in experiment [3] and in experiment [6] was “inactive” in each case. Besides, the result in experiment [4] and in experiment [5] was inactive.
For `CC(=O)N(c1onc(C)c1C)S(=O)(=O)c1ccc(N)cc1`, the Potency result in experiment [1] and in experiment [3] was “inactive” each time. In addition, the call in experiment [4] and in experiment [5] was inactive.
For the compound `CC(C)NCCCC1(C(N)=O)c2ccccc2-c2ccccc21`, the Potency result in experiment [1] and in experiment [3] was “inactive” in each case. In addition, the compound was classed as inactive in experiment [4] and in experiment [5].
For the compound `OCCCc1ccccc1`, the Potency entry in experiment [1] and in experiment [3] was “inactive” in each case. Further, the compound was called inactive in experiment [4] and in experiment [5].
For the compound `CN1CC[C@H](c2c(O)cc(O)c3c(=O)cc(-c4ccccc4Cl)oc23)[C@H](O)C1`, the Potency in experiment [1] is 0.21 µM (active). In addition, the Potency result in experiment [3] was “inactive”. Besides, the compound was classed as inactive in experiment [4] and in experiment [5].
For `O=C(O)[C@H](O)[C@@H](O)[C@H](O[C@@H]1O[C@H](CO)[C@H](O)[C@H](O)[C@H]1O)[C@H](O)CO`, the Potency result in experiment [1], in experiment [2], in experiment [3] and in experiment [6] was “inactive” each time. For the same compound, the compound was called inactive in experiment [4] and in experiment [5].

Source of the values: PubChem BioAssay (NCATS).
